Screens (PubChem BioAssay)
NOMO-1 viab: STK33 inhibitor candidate reducing NOMO-1 cell viability; NOMO-1 AML viability, CellTiter-Glo luminescence, 72 h; inhibition, % (no concentration beside the values); 37,000 tested, 7.5% active; AID 2330; in the data active = inhibition above about 80%
STK33 kin inh: inhibitors of human STK33 kinase; AID 2322; 27,000 tested, 0.44% active; Q9BYT3; inhibition, % at 12.5 µM; ADP-Glo luminescence, MBP substrate; in the data active = inhibition above about 20%
Target sequence (Q9BYT3 whole entry, looked up): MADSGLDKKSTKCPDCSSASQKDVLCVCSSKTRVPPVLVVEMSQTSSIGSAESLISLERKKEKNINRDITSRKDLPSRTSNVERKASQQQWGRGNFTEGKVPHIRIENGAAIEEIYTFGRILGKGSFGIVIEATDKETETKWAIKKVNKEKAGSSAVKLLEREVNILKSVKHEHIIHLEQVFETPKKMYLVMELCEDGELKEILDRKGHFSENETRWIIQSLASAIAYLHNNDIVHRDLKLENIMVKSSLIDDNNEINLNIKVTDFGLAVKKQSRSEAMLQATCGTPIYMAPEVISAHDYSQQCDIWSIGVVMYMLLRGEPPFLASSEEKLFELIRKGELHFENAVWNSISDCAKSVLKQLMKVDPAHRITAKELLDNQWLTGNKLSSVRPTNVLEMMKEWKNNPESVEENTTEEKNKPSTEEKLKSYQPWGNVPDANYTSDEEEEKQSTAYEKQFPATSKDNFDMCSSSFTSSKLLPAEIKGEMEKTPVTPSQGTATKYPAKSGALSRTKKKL
mut p53 react: restores mutant p53 pathway signaling in SW480 cells. SW480 PUMA-promoter luciferase, p53 mutant reactivation. activation, % at 9.98 µM. 28,000 tested, 1.5% active. AID 624151; in the data active = activation above about 52%
ID4 SMM: binders of human ID4 protein. P47928. small molecule microarray, Flag-ID4 binding, fluorescence F/B. calls only. 31,000 tested, 1.2% active. AID 624137; call rule not given here;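 also: a binder raises fluorescence above local background on the spot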
Target sequence (P47928 whole entry, looked up): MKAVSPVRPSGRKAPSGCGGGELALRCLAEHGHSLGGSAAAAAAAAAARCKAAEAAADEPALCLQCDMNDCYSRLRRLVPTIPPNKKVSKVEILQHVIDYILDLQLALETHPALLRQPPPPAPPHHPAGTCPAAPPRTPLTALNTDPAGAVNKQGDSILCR
Of the large screens only hits and unclear results are named; the others gave an inactive call. The entries come from a sample that favours hits as a whole.

Cc1noc(C)c1S(=O)(=O)N(C)C[C@H]1OCCCC[C@@H](C)Oc2ccc(NC(=O)Nc3ccc(C(F)(F)F)cc3)cc2C(=O)N([C@H](C)CO)C[C@@H]1C	NOMO-1 viab 104 (no result: mut p53 react, ID4 SMM)
O=C(C[C@@H]1C[C@H]2c3cc(NC(=O)C4CCOCC4)ccc3O[C@H]2[C@H](CO)O1)NCc1cc(F)ccc1F	none (no result: NOMO-1 viab, STK33 kin inh, ID4 SMM)
CC1(C)CC(=O)c2c([nH]c(-c3ccccc3)c2-c2ccccc2)C1	NOMO-1 viab 92.0 (no result: STK33 kin inh, mut p53 react, ID4 SMM)
C[C@H](CO)N1C[C@H](C)[C@H](CN(C)C(=O)Nc2cccc3ccccc23)Oc2c(NC(=O)Nc3ccc(C(F)(F)F)cc3)cccc2C1=O	none (no result: STK33 kin inh, mut p53 react, ID4 SMM)
C[C@@H]1CN([C@H](C)CO)C(=O)c2cccc(NC(=O)c3ccc(-c4nccs4)cc3)c2O[C@@H]1CN(C)Cc1ccc(C(=O)Nc2ccccc2N)cc1	NOMO-1 viab 142.1 (no result: STK33 kin inh, mut p53 react, ID4 SMM)
O=C1CS(=O)(=O)C(c2ccccc2)N1c1ccc(-c2ccccc2)cc1 (stereo unspecified)	none (no result: NOMO-1 viab, mut p53 react)
C[C@@H]1CN([C@@H](C)CO)C(=O)c2cc(NC(=O)Nc3cccc4ccccc34)ccc2O[C@H]1CN(C)Cc1ccc(C(F)(F)F)cc1	NOMO-1 viab 87 (no result: STK33 kin inh, mut p53 react, ID4 SMM)
C[C@H]1CN([C@@H](C)CO)C(=O)Cc2cc(NS(=O)(=O)c3ccccc3)ccc2O[C@@H]1CN(C)Cc1ccc(Cl)c(Cl)c1	NOMO-1 viab 122.4 (no result: STK33 kin inh, mut p53 react, ID4 SMM)
CNC[C@H]1Oc2ccc(NS(=O)(=O)c3ccc(C)cc3)cc2CC(=O)N([C@@H](C)CO)C[C@H]1C	none (no result: ID4 SMM)
CC1(C)C=Cc2cc3ccc(=O)oc3cc2O1	mut p53 react 58 (no result: NOMO-1 viab, STK33 kin inh, ID4 SMM)
CCc1cccc(C)c1NC(=O)CSc1nc2sc3c(c2c(=O)n1C)CCC(C)C3 (stereo unspecified)	NOMO-1 viab 95
CC(Oc1ccc(C(C)(C)C)cc1)c1nc(-c2cccnc2)no1 (stereo unspecified)	NOMO-1 viab 81
CCCN(C)C[C@@H]1Oc2ncc(C#Cc3ccc(OC)c(OC)c3)cc2C(=O)N([C@H](C)CO)C[C@@H]1C	none (no result: NOMO-1 viab)
C[C@H]1CN([C@@H](C)CO)C(=O)c2cc(-c3ccccc3)cnc2O[C@@H]1CN(C)Cc1ccccn1	none (no result: NOMO-1 viab, STK33 kin inh, mut p53 react)
C[C@@H]1CN([C@@H](C)CO)C(=O)c2cc(NC(=O)Nc3ccccc3)ccc2O[C@@H]1CN(C)C(=O)Nc1cccc2ccccc12	none (no result: STK33 kin inh, mut p53 react, ID4 SMM)
Cc1ccc(S(=O)(=O)N(C)C[C@H]2OCCCC[C@@H](C)Oc3ccc(NS(=O)(=O)c4ccc(Cl)cc4)cc3C(=O)N([C@H](C)CO)C[C@@H]2C)cc1	NOMO-1 viab inconclusive (no result: mut p53 react, ID4 SMM)
C[C@@H]1CN([C@H](C)CO)C(=O)c2cc(NC(=O)Cc3ccccc3)ccc2O[C@H]1CN(C)Cc1ccc(-c2ccccc2)cc1	NOMO-1 viab 117.0 (no result: mut p53 react, ID4 SMM)
C[C@@H]1CN([C@@H](C)CO)C(=O)c2cc(NS(=O)(=O)c3ccccc3)ccc2O[C@@H](C)CCCCO[C@@H]1CN(C)C(=O)Nc1ccc(F)cc1	none (no result: NOMO-1 viab, STK33 kin inh)
COc1cc(NC(=O)Cn2nc(C(F)(F)F)c(Cl)c2C)cc(OC)c1OC	none
COc1ccc(NC(=O)N(C)C[C@H]2Oc3ccc(NC(=O)Nc4ccc(C(F)(F)F)cc4)cc3C(=O)N([C@@H](C)CO)C[C@H]2C)cc1	none (no result: STK33 kin inh, mut p53 react, ID4 SMM)
C[C@@H]1CN([C@H](C)CO)C(=O)c2cc(NC(=O)Nc3ccc(C(F)(F)F)cc3)ccc2O[C@@H]1CN(C)CC1CC1	none (no result: STK33 kin inh, mut p53 react, ID4 SMM)
C[C@H](CO)N1C[C@H](C)[C@H](CN(C)Cc2ccc(Cl)c(Cl)c2)Oc2ccc(NS(=O)(=O)c3ccc(F)cc3)cc2C1=O	none (no result: mut p53 react, ID4 SMM)
COc1cc2c(cc1OC)[C@H]1[C@@H](C)c3ccc(OC)c(OC)c3CN1CC2	none (no result: NOMO-1 viab, ID4 SMM)
c1cn2c3c(n1)CCCc3c1cc(C3CCCCC3)ccc12	NOMO-1 viab 123 (no result: STK33 kin inh, mut p53 react, ID4 SMM)
C[C@@H]1CN([C@H](C)CO)C(=O)Cc2cc(NC(=O)Cc3ccccc3)ccc2O[C@@H]1CN(C)S(=O)(=O)c1ccccc1	none (no result: mut p53 react, ID4 SMM)
C[C@@H]1CN([C@@H](C)CO)C(=O)c2cccc(NC(=O)Nc3ccc(C(F)(F)F)cc3)c2O[C@@H]1CN(C)Cc1ccc(C(=O)O)cc1	none (no result: STK33 kin inh)
COc1ccc(COCC23Oc4ccccc4[C@H]([C@H]2CO)n2c(c4c(c(C(C)=O)c2=O)C(=O)N(C)C4=O)N3C)cc1	none (no result: NOMO-1 viab, STK33 kin inh, mut p53 react)
C[C@@H]1CN([C@@H](C)CO)C(=O)c2cc(NC(=O)Nc3ccc4c(c3)OCO4)ccc2O[C@@H]1CN(C)Cc1ccc(C(F)(F)F)cc1	NOMO-1 viab 90
C[C@H]1CN([C@@H](C)CO)C(=O)Cc2cc(NS(=O)(=O)c3cn(C)cn3)ccc2O[C@@H]1CN(C)CC1CC1	none (no result: NOMO-1 viab, STK33 kin inh)
COc1ccc(S(=O)(=O)N(C)C[C@@H]2Oc3c(NC(=O)Nc4ccc(C(F)(F)F)cc4)cccc3C(=O)N([C@@H](C)CO)C[C@H]2C)cc1	none (no result: STK33 kin inh, mut p53 react, ID4 SMM)
CN(C)C(=O)C[C@@H]1C[C@H]2c3cc(NC(=O)C4CCC4)ccc3O[C@H]2[C@@H](CO)O1	none (no result: NOMO-1 viab, STK33 kin inh, mut p53 react)
OC(COc1ccccc1Cl)Cn1nnc2ccccc21 (stereo unspecified)	mut p53 react 66
C[C@H]1CN([C@@H](C)CO)C(=O)c2cc(NC(=O)Nc3ccccc3)ccc2O[C@H]1CN(C)Cc1ccc2c(c1)OCO2	NOMO-1 viab 92 (no result: mut p53 react, ID4 SMM)
Cc1ccc(S(=O)(=O)N(C)C[C@H]2Oc3c(NS(=O)(=O)c4ccccc4)cccc3C(=O)N([C@@H](C)CO)C[C@H]2C)cc1	none (no result: STK33 kin inh, mut p53 react, ID4 SMM)
C[C@H](CO)N1C[C@H](C)[C@H](CN(C)CC2CCOCC2)Oc2ncc(C#Cc3ccccn3)cc2C1=O	none (no result: NOMO-1 viab, STK33 kin inh, mut p53 react)
Nc1nc(Cl)nc2c1ncn2C1C[C@@H](O)C(CO)O1 (stereo partly specified)	NOMO-1 viab 98
CC(C)NC(=O)Nc1ccc2c(c1)C(=O)N([C@H](C)CO)C[C@H](C)[C@H](CN(C)Cc1ccc3c(c1)OCO3)O2	NOMO-1 viab 93 (no result: STK33 kin inh, mut p53 react, ID4 SMM)
C[C@H]1CN([C@@H](C)CO)C(=O)c2cc(NC(=O)Nc3cccc4ccccc34)ccc2O[C@@H]1CN(C)C(=O)Nc1ccc(C(F)(F)F)cc1	NOMO-1 viab 86 (no result: STK33 kin inh, mut p53 react, ID4 SMM)
Cc1noc(C)c1NC(=O)Nc1ccc2c(c1)C(=O)N([C@@H](C)CO)C[C@@H](C)[C@H](CN(C)C(=O)NC(C)C)OCCCC[C@H](C)O2	none (no result: NOMO-1 viab, STK33 kin inh)
C[C@@H]1CN([C@H](C)CO)C(=O)c2cccc(NC(=O)c3ccc(-c4nccs4)cc3)c2O[C@H]1CN(C)Cc1ccc(Oc2ccccc2)cc1	none (no result: STK33 kin inh, mut p53 react, ID4 SMM)
COc1ccc(NC(=O)CSc2nnc(-c3ccccc3)n2-c2ccccc2)c([N+](=O)[O-])c1	none
C[C@H]1CN([C@@H](C)CO)C(=O)c2cc(NC(=O)Nc3ccc(C(F)(F)F)cc3)ccc2O[C@H]1CN(C)Cc1ccncc1	NOMO-1 viab 102 (no result: STK33 kin inh, mut p53 react, ID4 SMM)
CCc1cccc(OCC(=O)Nc2ccc(OC)cc2[N+](=O)[O-])c1	mut p53 react 91.0
CCOc1cc(S(=O)(=O)NCCN2CCOCC2)ccc1F	none
C[C@@H]1CN([C@@H](C)CO)C(=O)c2cc(NC(=O)Nc3ccc4c(c3)OCO4)ccc2O[C@H]1CN(C)Cc1ccncc1	ID4 SMM active (no result: STK33 kin inh)
Cc1ccc(OCC(=O)Nc2ccccc2N2CCOCC2)cc1	none
COCCNC(=S)N1CCN(Cc2ccco2)CC1	ID4 SMM active
C[C@@H]1CN([C@H](C)CO)S(=O)(=O)c2ccc(C#Cc3ccccc3F)cc2O[C@@H]1CN(C)CC1CC1	none (no result: NOMO-1 viab, STK33 kin inh, ID4 SMM)
